Test results published in PubChem BioAssay (EPA / NIEHS).
The source made the active and inactive calls. How the source made its calls: active means hit-call score of the fitted dose curve at least 0.9, where 1 is the maximum; inactive means score below 0.9.

Tests used:
[1] = read-out: Tumor necrosis factor receptor superfamily member 6 (Homo sapiens) (UniProt P25445); assay: LTEA_HepaRG_FAS: Life Technologies and Expression Analysis (LTEA) Assay for Fas cell surface death receptor (FAS) using HepaRG (AID 2283447); details: mRNA level, 48 h; actives raise or lower the signal
Method in brief: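 Differentiated HepaRG cells in serum-free induction medium were exposed 48 h to 8 half-log concentrations up to 100 uM in 0.5% DMSO, in duplicate. FAS mRNA was measured by qRT-PCR normalised to ACTB, GAPDH and POLR2A; bidirectional fit versus DMSO.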

[2] = read-out: Fatty acid synthase (Homo sapiens) (UniProt P49327); assay: LTEA_HepaRG_FASN: Life Technologies and Expression Analysis (LTEA) Assay for Fatty Acid Synthase (FASN) using HepaRG (AID 2283448); details: mRNA level, 48 h; actives raise or lower the signal
Method in brief: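 HepaRG, 48 h exposure, 8-pt half-log series top 100 uM, 0.5% DMSO vehicle, duplicates. Readout: FASN transcript by Fluidigm qRT-PCR; housekeeping-normalized; bidirectional curve fit vs DMSO baseline.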

[3] = read-out: Cyclin D2 (CCND2), CCND2 (gene 894); assay: LTEA_HepaRG_CCND2: Life Technologies and Expression Analysis (LTEA) Assay for Cyclin D2 (CCND2) using HepaRG (AID 2283449); details: mRNA level, 48 h; actives raise or lower the signal;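 further: CCND2 transcript measured by TaqMan qRT-PCR and normalised to three housekeeping genes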
Method in brief: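 HepaRG, 48 h dosing, 8-pt half-log curve from 100 uM, 0.5% DMSO; duplicate wells. Readout: CCND2 transcript by microfluidic qRT-PCR, housekeeping-normalised; bidirectional fit vs DMSO baseline.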

[4] = read-out: Cyclin Dependent Kinase Inhibitor 1A (CDKN1A), CDKN1A (gene 1026); assay: LTEA_HepaRG_CDKN1A: Life Technologies and Expression Analysis (LTEA) Assay for Cyclin Dependent Kinase Inhibitor 1A (CDKN1A) using HepaRG (AID 2283450); details: mRNA level, 48 h; actives raise or lower the signal
Method in brief: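 Differentiated HepaRG cells in serum-free induction medium, exposed 48 h in duplicate to eight half-log concentrations up to 100 uM in 0.5% DMSO. mRNA measured by TaqMan qRT-PCR, normalized to ACTB, GAPDH, POLR2A; bidirectional fit versus DMSO.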

[5] = read-out: Cyclin D1 (CCND1), CCND1 (gene 595); assay: LTEA_HepaRG_CCND1: Life Technologies and Expression Analysis (LTEA) Assay for Cyclin D1 (CCND1) using HepaRG (AID 2283451); details: mRNA level, 48 h; actives raise or lower the signal
Method in brief: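 Differentiated HepaRG cells exposed 48 h in serum-free induction medium to eight half-log concentrations from 100 uM top, 0.5% DMSO, duplicates. CCND1 mRNA measured by Fluidigm TaqMan qRT-PCR, normalised to ACTB, GAPDH, POLR2A; bidirectional fit.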

[6] = read-out: catalase (CAT), CAT (gene 847); assay: LTEA_HepaRG_CAT: Life Technologies and Expression Analysis (LTEA) Assay for catalase (CAT) using HepaRG (AID 2283452); details: mRNA level, 48 h; actives raise or lower the signal
Method in brief: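 HepaRG cells in serum-free induction medium, 0.5% DMSO vehicle, exposed 48 h in duplicate over 8 half-log concentrations from 100 uM. CAT mRNA measured by qRT-PCR, normalized to ACTB, GAPDH, POLR2A; bidirectional fit versus DMSO.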

[7] = read-out: flavin-containing dimethylaniline monooxygenases 3 (FMO3), FMO3 (gene 2328); assay: LTEA_HepaRG_FMO3: Life Technologies and Expression Analysis (LTEA) Assay for flavin-containing dimethylaniline monooxygenases 3 (FMO3) using HepaRG (AID 2283453); details: mRNA level, 48 h; actives raise or lower the signal
Method in brief: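 Eight-point concentration-response in serum-free HepaRG cultures (top 100 uM, 0.5% DMSO, 48 h). Read-out: FMO3 mRNA level normalized to three endogenous control genes, fitted bidirectionally versus vehicle.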

[8] = read-out: Cytochrome P450 (CYP1A1), CYP1A1 (gene 1543); assay: LTEA_HepaRG_CYP1A1: Life Technologies and Expression Analysis (LTEA) Assay for Cytochrome P450 (CYP1A1) using HepaRG (AID 2283454); details: mRNA level, 48 h; actives raise or lower the signal
Method in brief: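 Differentiated human HepaRG cells, after 48 h plating, exposed in duplicate for 48 h in serum-free induction medium to 8 half-log concentrations up to 100 uM in 0.5% DMSO. CYP1A1 mRNA by qRT-PCR, normalized to ACTB/GAPDH/POLR2A; bidirectional fit versus DMSO.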

[9] = read-out: CFLAR gene, CFLAR (gene 8837); assay: LTEA_HepaRG_CFLAR: Life Technologies and Expression Analysis (LTEA) Assay for CFLAR gene using HepaRG (AID 2283455); details: mRNA level, 48 h; actives raise or lower the signal
Method in brief: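 qRT-PCR read-out (Fluidigm/TaqMan) of CFLAR mRNA, normalized to three housekeeping genes, in differentiated human HepaRG cells after 48 h chemical exposure; 8-point half-log series from 100 uM in 0.5% DMSO; bidirectional curve fitting versus DMSO.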

[10] = read-out: Forkhead box O1 (FOXO1), FOXO1 (gene 2308); assay: LTEA_HepaRG_FOXO1: Life Technologies and Expression Analysis (LTEA) Assay for Forkhead box O1 (FOXO1) using HepaRG (AID 2283456); details: mRNA level, 48 h; actives raise or lower the signal
Method in brief: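 HepaRG, 48 h exposure, 8-pt half-log series from 100 uM in 0.5% DMSO, duplicates; Fluidigm qRT-PCR mRNA, housekeeping-normalised; bidirectional fit vs DMSO baseline.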

[11] = read-out: growth arrest and DNA damage 45 (GADD45A), GADD45A (gene 1647); assay: LTEA_HepaRG_GADD45A: Life Technologies and Expression Analysis (LTEA) Assay for growth arrest and DNA damage 45 (GADD45A) using HepaRG (AID 2283458); details: mRNA level, 48 h; actives raise or lower the signal
Method in brief: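 HepaRG, 48 h exposure, 8 conc. (top 100 uM, half-log steps), 0.5% DMSO vehicle, duplicates. Read-out: qRT-PCR mRNA level, housekeeping-normalized (ACTB/GAPDH/POLR2A). Curves fit bidirectionally vs DMSO baseline.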

[12] = read-out: Forkhead box O3 (FOXO3), FOXO3 (gene 2309); assay: LTEA_HepaRG_FOXO3: Life Technologies and Expression Analysis (LTEA) Assay for Forkhead box O3 (FOXO3) using HepaRG (AID 2283459); details: mRNA level, 48 h; actives raise or lower the signal
Method in brief: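 qRT-PCR readout of FOXO3 transcript, normalized to three housekeeping genes (ACTB, GAPDH, POLR2A); gain or loss fitted against 0.5% DMSO vehicle. HepaRG cells, 48 h chemical exposure, 8-point half-log series, top 100 uM.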

[13] = read-out: ABC Transporter (ABCB1), ABCB1 (gene 5243); assay: LTEA_HepaRG_ABCB1: Life Technologies and Expression Analysis (LTEA) Assay for ABC Transporter (ABCB1) using HepaRG (AID 2283460); details: mRNA level, 48 h; actives raise or lower the signal
Method in brief: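 HepaRG, 48 h exposure, 8-pt half-log series from 100 uM, 0.5% DMSO vehicle, duplicates. Readout: ABCB1 transcript by Fluidigm TaqMan qRT-PCR, housekeeping-normalized; bidirectional curve fit vs DMSO baseline.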

[14] = read-out: growth arrest and DNA damage 45 (GADD45B), GADD45B (gene 4616); assay: LTEA_HepaRG_GADD45B: Life Technologies and Expression Analysis (LTEA) Assay for growth arrest and DNA damage 45 (GADD45B) using HepaRG (AID 2283461); details: mRNA level, 48 h; actives raise or lower the signal
Method in brief: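 Differentiated human HepaRG cells in serum-free induction medium exposed 48 h in duplicate to eight concentrations, top 100 uM, half-log steps, 0.5% DMSO. GADD45B mRNA by TaqMan qRT-PCR, normalized to ACTB, GAPDH, POLR2A; bidirectional fit versus DMSO.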

[15] = read-out: ABC Transporter (ABCC3), ABCC3 (gene 8714); assay: LTEA_HepaRG_ABCC3: Life Technologies and Expression Analysis (LTEA) Assay for ABC Transporter (ABCC3) using HepaRG (AID 2283462); details: mRNA level, 48 h; actives raise or lower the signal
Method in brief: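 Differentiated human HepaRG cells exposed 48 h in serum-free induction medium, 0.5% DMSO vehicle, 8-point half-log series to 100 uM in duplicate. ABCC3 mRNA by qRT-PCR, normalised to ACTB, GAPDH, POLR2A; bidirectional fit vs DMSO.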

[16] = read-out: ABC Transporter (ABCB11), ABCB11 (gene 8647); assay: LTEA_HepaRG_ABCB11: Life Technologies and Expression Analysis (LTEA) Assay for ABC Transporter (ABCB11) using HepaRG (AID 2283463); details: mRNA level, 48 h; actives raise or lower the signal
Method in brief: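 HepaRG, 48 h exposure, 8-pt half-log CRC top 100 uM, 0.5% DMSO vehicle, duplicates. Readout: TaqMan qRT-PCR of ABCB11 mRNA, housekeeping-normalized (ACTB/GAPDH/POLR2A). Bidirectional fit vs DMSO baseline.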

[17] = read-out: ABC Transporter (ABCC2), ABCC2 (gene 1244); assay: LTEA_HepaRG_ABCC2: Life Technologies and Expression Analysis (LTEA) Assay for ABC Transporter (ABCC2) using HepaRG (AID 2283464); details: mRNA level, 48 h; actives raise or lower the signal
Method in brief: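 Differentiated HepaRG cells in serum-free induction medium exposed 48 h to eight half-log concentrations up to 100 uM, 0.5% DMSO, in duplicate. ABCC2 mRNA measured by qRT-PCR (TaqMan, Fluidigm), normalized to ACTB, GAPDH and POLR2A. Fitted in both directions against DMSO.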

[18] = read-out: Broad substrate specificity ATP-binding cassette transporter ABCG2 (Homo sapiens) (UniProt Q9UNQ0); assay: LTEA_HepaRG_ABCG2: Life Technologies and Expression Analysis (LTEA) Assay for ABC Transporter (ABCG2) using HepaRG (AID 2283465); details: mRNA level, 48 h; actives raise or lower the signal
Method in brief: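 HepaRG, 48 h exposure, 8-pt half-log series from 100 uM, 0.5% DMSO vehicle, duplicates. Readout: ABCG2 transcript by qRT-PCR (Fluidigm array), housekeeping-normalized; bidirectional curve fit relative to DMSO baseline.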

[19] = CEETOX_H295R_PROG: CeeTox H295R High-throughput Steroidogenesis Assay for Progesterone (PROG) (AID 2283442); details: actives raise or lower the signal;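 on AC50: human H295R adrenal cells primed with 10 µM forskolin before dosing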
Method in brief: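 H295R adrenal cells prestimulated 48 h with 10 uM forskolin, then exposed 48 h to test chemical in 0.1% DMSO. Progesterone in medium quantified by HPLC-MS/MS after MTBE extraction; viability checked by MTT in same wells.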

[20] = CEETOX_H295R_TESTO: CeeTox H295R High-throughput Steroidogenesis Assay for Testosterone (TESTO) (AID 2283457); details: actives raise or lower the signal
Method in brief: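 H295R adrenal cells, passage ≤10, exposed to chemicals for 48 h. Testosterone in medium measured by MTBE extraction and HPLC-MS/MS against a 7-point standard curve. Bidirectional fit versus DMSO; MTT viability checked in the same wells.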

Measured: AC50

Fatty acid synthase (Homo sapiens), sequence (P49327 whole entry, looked up): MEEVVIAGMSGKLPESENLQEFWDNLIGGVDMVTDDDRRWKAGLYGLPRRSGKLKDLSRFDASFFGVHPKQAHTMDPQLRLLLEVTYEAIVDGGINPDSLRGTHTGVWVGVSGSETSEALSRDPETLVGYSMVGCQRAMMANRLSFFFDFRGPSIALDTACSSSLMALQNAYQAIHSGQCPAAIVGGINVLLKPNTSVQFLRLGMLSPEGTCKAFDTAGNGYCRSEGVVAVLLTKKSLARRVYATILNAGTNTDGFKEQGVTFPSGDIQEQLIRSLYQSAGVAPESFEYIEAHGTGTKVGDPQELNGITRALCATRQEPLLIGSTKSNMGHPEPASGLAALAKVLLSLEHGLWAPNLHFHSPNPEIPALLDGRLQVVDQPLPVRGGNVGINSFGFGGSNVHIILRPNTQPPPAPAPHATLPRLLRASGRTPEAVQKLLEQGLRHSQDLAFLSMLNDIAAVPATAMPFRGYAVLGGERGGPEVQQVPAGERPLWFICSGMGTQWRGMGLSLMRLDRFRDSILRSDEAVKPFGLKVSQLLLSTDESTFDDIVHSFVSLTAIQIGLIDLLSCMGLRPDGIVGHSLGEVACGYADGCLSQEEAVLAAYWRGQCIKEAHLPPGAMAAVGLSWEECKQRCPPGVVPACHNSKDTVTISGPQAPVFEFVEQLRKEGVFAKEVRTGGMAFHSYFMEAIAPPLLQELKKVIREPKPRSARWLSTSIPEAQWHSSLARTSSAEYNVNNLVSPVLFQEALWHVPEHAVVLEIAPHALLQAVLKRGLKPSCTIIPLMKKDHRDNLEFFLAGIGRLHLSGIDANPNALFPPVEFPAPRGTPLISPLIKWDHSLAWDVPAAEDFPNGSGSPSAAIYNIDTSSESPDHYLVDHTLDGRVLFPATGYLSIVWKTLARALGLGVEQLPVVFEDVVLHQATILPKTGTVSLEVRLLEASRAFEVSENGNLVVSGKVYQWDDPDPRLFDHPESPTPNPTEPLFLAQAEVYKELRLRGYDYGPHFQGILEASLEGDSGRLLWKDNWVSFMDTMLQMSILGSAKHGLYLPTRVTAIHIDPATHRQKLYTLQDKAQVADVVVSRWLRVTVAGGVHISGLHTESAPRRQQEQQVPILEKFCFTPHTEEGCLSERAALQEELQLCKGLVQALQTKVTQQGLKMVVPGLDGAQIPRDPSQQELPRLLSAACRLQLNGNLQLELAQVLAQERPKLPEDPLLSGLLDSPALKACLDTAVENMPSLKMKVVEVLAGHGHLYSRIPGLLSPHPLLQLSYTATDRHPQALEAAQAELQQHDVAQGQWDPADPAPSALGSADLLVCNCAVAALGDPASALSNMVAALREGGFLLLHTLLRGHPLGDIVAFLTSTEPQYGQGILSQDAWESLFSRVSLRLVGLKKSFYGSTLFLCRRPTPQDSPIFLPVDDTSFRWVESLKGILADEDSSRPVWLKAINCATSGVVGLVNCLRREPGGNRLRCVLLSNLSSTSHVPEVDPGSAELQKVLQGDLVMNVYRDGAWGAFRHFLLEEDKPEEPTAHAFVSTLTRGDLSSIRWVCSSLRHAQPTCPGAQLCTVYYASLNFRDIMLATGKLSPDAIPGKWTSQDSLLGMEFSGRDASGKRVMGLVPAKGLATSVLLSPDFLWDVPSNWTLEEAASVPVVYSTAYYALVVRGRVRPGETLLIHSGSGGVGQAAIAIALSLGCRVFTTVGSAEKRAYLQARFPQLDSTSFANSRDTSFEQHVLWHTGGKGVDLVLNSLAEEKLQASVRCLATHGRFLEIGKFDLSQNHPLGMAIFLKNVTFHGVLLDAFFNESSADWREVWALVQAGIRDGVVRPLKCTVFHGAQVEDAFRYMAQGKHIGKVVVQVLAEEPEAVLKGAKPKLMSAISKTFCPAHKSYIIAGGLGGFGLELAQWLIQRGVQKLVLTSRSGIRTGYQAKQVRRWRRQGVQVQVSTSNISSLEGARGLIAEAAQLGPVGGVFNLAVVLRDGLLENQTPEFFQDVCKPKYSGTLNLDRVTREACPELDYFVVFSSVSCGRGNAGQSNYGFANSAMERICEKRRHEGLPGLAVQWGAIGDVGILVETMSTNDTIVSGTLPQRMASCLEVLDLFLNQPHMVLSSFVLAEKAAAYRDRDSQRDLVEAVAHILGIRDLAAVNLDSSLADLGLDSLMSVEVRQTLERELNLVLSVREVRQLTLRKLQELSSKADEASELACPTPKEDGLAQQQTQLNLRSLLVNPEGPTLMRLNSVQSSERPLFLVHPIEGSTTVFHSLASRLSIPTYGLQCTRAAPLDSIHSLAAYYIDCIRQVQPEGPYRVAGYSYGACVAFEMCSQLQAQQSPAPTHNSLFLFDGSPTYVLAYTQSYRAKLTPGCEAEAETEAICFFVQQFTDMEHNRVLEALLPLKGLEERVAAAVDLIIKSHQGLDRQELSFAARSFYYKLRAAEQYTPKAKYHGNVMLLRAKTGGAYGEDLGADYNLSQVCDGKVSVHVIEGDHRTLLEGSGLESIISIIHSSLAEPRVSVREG
Broad substrate specificity ATP-binding cassette transporter ABCG2 (Homo sapiens), sequence (Q9UNQ0 whole entry, looked up): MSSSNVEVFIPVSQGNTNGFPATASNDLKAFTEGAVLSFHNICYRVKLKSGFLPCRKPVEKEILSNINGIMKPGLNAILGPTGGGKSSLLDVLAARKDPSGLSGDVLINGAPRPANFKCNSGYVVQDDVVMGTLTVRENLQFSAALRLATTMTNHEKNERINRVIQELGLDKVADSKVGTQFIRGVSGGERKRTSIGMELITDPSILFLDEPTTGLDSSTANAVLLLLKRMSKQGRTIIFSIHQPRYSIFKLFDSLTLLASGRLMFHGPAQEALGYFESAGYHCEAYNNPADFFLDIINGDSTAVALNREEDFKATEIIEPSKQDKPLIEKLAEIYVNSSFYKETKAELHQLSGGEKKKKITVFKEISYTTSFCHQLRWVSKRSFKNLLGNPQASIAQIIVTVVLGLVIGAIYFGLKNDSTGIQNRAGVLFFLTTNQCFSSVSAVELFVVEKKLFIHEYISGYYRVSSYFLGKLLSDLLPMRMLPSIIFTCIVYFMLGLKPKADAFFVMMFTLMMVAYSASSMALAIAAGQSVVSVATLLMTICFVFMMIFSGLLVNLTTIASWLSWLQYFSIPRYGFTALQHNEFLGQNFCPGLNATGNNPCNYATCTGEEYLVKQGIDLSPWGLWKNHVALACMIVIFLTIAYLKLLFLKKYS

CN1C(=O)CC[C@H]1c1cccnc1
active: [8] 76.9 µM
not listed: [19] | [20]
inactive: all other assays above

c1ccc(C[n+]2cccc3ccccc32)cc1
inactive: [1] | [3] | [5] | [9] | [13] | [17]
active: [2] 50 µM | [4] 50 µM | [6] 31.1 µM | [7] 32.6 µM | [10] 76.1 µM | [11] 63.7 µM | [12] 50 µM | [15] 23.2 µM | [16] 31.3 µM | [18] 3.93 µM

CO[C@H]1/C=C/O[C@@]2(C)Oc3c(C)c(O)c4c(O)c(c(/C=N/N5CCN(C)CC5)c(O)c4c3C2=O)NC(=O)/C(C)=C\C=C\[C@H](C)[C@H](O)[C@@H](C)[C@@H](O)[C@@H](C)[C@H](OC(C)=O)[C@@H]1C
active: [8] 31.2 µM | [13] 0.442 µM | [17] 0.344 µM
not listed: [3] | [7] | [14] | [20]
inactive: all other assays above

OC12N=C(c3ccccc3)SC1Cc1cc(Cl)ccc12 (stereo unspecified)
active: [2] 2.18 µM | [6] 16.6 µM | [7] 15.7 µM | [8] 1.21 µM | [9] 5 µM | [12] 4.85 µM | [13] 17 µM | [15] 21 µM | [16] 16.7 µM | [18] 16.7 µM
inactive: [19] | [1] | [3] | [4] | [10] | [11] | [17]

O=C(O)Cn1c(=O)n(Cc2ccc(Br)cc2F)c(=O)c2ccc(Cl)cc21
active: [19] 73.3 µM | [8] 87.8 µM | [13] 9.92 µM
not listed: [7]
inactive: all other assays above

COc1cccc([C@H](O)C2CCN(CCc3ccc(F)cc3)CC2)c1OC
active: [19] 0.405 µM | [16] 26.6 µM
not listed: [5] | [7] | [8] | [14] | [20]
inactive: all other assays above
